High-throughput results: PubChem BioAssay, several laboratories
APP 5'UTR act: activators of APP 5'UTR luciferase reporter, primary screen, SH-SY5Y cells. SH-SY5Y APP 5'UTR luciferase reporter, luminescence; zero percent = DMSO vehicle wells. activation, % at 2 µM. actives 1% (n = 190,000);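 active = activation above a set limit, based on mean plus 3 SD of controls, cut at about 140% in these data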
APP 5UTR inh: inhibitors of APP translation via 5'UTR reporter, primary screen, APP 5'UTR luciferase, SH-SY5Y cells; SH-SY5Y APP 5'UTR-luciferase reporter, luminescence; inhibition, % at 2 µM; actives 0.82% (n = 190,000); AID 1285, 2008;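 active = inhibition above a set limit, derived from the sample mean plus 3 SD, cut at about 45% in these data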
NF-kB neuron act: activators of NF-kB expression in neurons, primary screen, cell-based, HTS; fold change at 12.5 µM; human neuronal cells, NF-kB reporter expression; active compounds read high; actives 1.6% (n = 190,000); AID 1239, 2008; in the data active = fold change above about 3.3
Hsp70 act: Hsp70 transcriptional activators, primary screen, cell-based, HeLa, Hsp70 promoter luciferase, luminescence, 10 µM. HeLa Hsp70 promoter luciferase reporter; scaled: vehicle 0, proteasome-inhibitor control 100%. actives 0.04% (n = 200,000). AID 1203, 2008. activation, % at 10 µM;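 active = activation above the mean across all tested compounds plus 3 SD, cutoff set per campaign, cut at about 5.5% in these data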;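 also: 100% = MG132 at 30 µM as the positive control and 0% = DMSO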
Wee1 stabilizer: Wee1 degradation inhibitors, primary screen, cell-based, HeLa, Wee1K328M-luciferase, luminescence; HeLa Luc-Wee1K328M stability; 100% = proteasome inhibitor MG132 effect; reporter increase, % at 5 µM; actives 1.2% (n = 220,000);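 active = activation above the mean of all tested compounds plus 3 SD, set per screening run, cut at about 8.8% in these data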;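 also: cells exposed to compound for 20 h before luminescence read; 0% = DMSO alone and 100% = MG132 at 30 µM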
Target sequence (P30291 whole entry K328M): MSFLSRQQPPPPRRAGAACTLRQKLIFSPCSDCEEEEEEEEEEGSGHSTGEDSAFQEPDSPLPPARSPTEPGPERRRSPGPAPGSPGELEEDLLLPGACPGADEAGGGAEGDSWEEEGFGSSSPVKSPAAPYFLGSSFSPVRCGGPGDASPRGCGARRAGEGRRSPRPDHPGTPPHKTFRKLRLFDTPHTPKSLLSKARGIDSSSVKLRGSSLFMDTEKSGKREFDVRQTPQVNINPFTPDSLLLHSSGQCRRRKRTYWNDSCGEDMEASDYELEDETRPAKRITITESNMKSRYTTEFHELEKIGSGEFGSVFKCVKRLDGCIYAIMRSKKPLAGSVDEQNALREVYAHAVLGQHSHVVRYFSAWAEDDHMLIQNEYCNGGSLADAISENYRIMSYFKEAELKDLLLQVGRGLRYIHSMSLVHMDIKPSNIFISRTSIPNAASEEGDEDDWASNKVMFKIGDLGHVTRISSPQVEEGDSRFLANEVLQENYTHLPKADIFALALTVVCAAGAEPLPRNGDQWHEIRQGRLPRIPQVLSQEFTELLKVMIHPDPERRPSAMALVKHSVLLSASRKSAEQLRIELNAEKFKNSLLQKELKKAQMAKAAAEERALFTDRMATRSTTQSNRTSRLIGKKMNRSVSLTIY
STAT1 activator: STAT1 signaling activators, primary screen, cell-based, HTS, luciferase reporter; NIH 3T3 STAT1-luciferase reporter, IFN-gamma, luminescence; 100% = IFN-gamma alone, no compound; activation (% of control), % at 5.5 µM; actives 2.6% (n = 200,000); AID 932, 2007;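 active = activation above the screen-wide mean activation plus 3 SD, cut at about 130% in these data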;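 also: raw ratio to IFN-gamma control signal so 100% means no change and 0% no light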
Starred values were filed as active, the others as inactive; . = not tested or not shown. An excerpt weighted towards active compounds, which were near 4.8% of everything screened.

SMILES | APP 5'UTR act | APP 5UTR inh | NF-kB neuron act | Hsp70 act | Wee1 stabilizer | STAT1 activator
COc1ccc(C(=O)O/N=C(\N)c2ccccn2)c(OC)c1 | . | . | . | . | 6.3 | .
CCOC(=O)CSc1cc(=O)n(CC)c2ccccc12 | -1.0 | 1.0 | 1.27 | -0.1 | -0.5 | 104.1
O=[N+]([O-])c1ccc(O)c(/C=N/Nc2nc3ccccc3[nH]2)c1 | -81.0 | 81.0* | 1.38 | -0.1 | 6.9 | 109.6
Cc1cc(C(=O)CSc2nnnn2-c2ccccc2)c(C)n1CC1CCCO1 (centres undefined) | 7.5 | -7.5 | 0.94 | 0.2 | 2.0 | 139.3*
O=C(/C=C/c1ccccc1)Nc1ccc2c(c1)OCCO2 | 151.8* | -151.8 | 3.45* | -0.5 | 5.0 | 59.9
Cc1ccc(/C=N/NC(=O)c2c[nH]c3ccccc23)s1 | 77.9 | -77.9 | 3.12 | 0.6 | -2.9 | 145.7*
COc1ccc(NC(=O)Nc2nc3ccccc3s2)cc1 | . | . | . | . | 3.1 | .
CC(=O)Nc1c(C(=O)c2ccc(F)cc2)oc2ccccc12 | -17.7 | 17.7 | 1.29 | -0.2 | 3.7 | 100.7
N/C(=N\OC(=O)COc1cc(Cl)c(Cl)cc1Cl)c1ccncc1 | 83.7 | -83.7 | 2.08 | 0.0 | -1.8 | 131.3*
CCN(CC)CCN(C(=O)c1ccc(S(=O)(=O)N2CCCCC2)cc1)c1nc2cc3c(cc2s1)OCO3 | -16.0 | 16.0 | 1.26 | -0.1 | -1.0 | 113.9
COc1ccc(C(=O)N2CC(=O)Nc3ccccc32)cc1S(=O)(=O)N1CCCC1 | -7.4 | 7.4 | 0.96 | -0.4 | 1.5 | 97.0
CCC(=O)Nc1ccc(Br)cn1 | -9.8 | 9.8 | 1.07 | -0.4 | -1.1 | 103.2
CCc1ccc(NC(=O)N(Cc2cccnc2)Cc2ccco2)cc1 | 20.1 | -20.1 | 0.99 | -0.2 | 6.8 | 102.9
CSc1ccc(/C=C/C(=O)Nc2ccccc2)cc1 | 210.3* | -210.3 | 6.28* | -0.6 | 2.1 | 49.8
COc1ccc(/C=c2\sc3nc(-c4ccccc4OC)nn3c2=O)c(OC)c1 | 11.4 | -11.4 | 0.99 | 0.1 | -0.6 | 99.7
Cc1oc(CC(C)C)cc1C(=O)Nc1ccc(C(=O)O)cc1 | -16.5 | 16.5 | 2.5 | -0.3 | 4.5 | 118.7
Cn1c(-c2nnn(-c3ccc(F)cc3)n2)cc2ccccc21 | 159.4* | -159.4 | 4.14* | 0.2 | 1.2 | 149.4*
Cn1cccc1C(=O)Nc1nc(-c2ccccn2)cs1 | 42.6 | -42.6 | 5.11* | -0.5 | 3.3 | 135.3*
COc1ccc(COc2cc(-c3cccc(OC)c3)nc3ccc(NC(=O)c4ccc(OC)cc4)cc23)cc1 | -56.3 | 56.3* | 0.4 | 0.3 | 4.4 | 98.8
CCCCC1CCC(c2ccc(C(N)=O)cc2)CC1 (centres undefined) | 11.5 | -11.5 | 1.61 | -0.2 | -0.2 | 95.5
CCC1CCc2c(n(C)c3ccccc3c2=O)O1 (centres undefined) | -6.0 | 6.0 | 1.54 | -0.2 | -1.1 | 101.5
O=[N+]([O-])c1ccc(Oc2ccc(C(F)(F)F)cn2)cc1 | -7.8 | 7.8 | 1.42 | 0.7 | -1.9 | 141.7*
CCOc1cc(NC(=S)NC)c(OCC)cc1NC(=O)c1ccco1 | -9.6 | 9.6 | 1.14 | -0.2 | -0.4 | 100.7
CCc1ccc(Nc2ncccc2C#N)cc1 | 21.8 | -21.8 | 1.11 | -0.2 | 0.0 | 104.8
O=C(CN1C(=O)CCC1=O)Nc1nc(-c2nc3ccccc3s2)cs1 | 51.8 | -51.8 | 1.18 | 0.0 | 3.8 | 131.4*
SMILES | APP 5'UTR act | APP 5UTR inh | NF-kB neuron act | Hsp70 act | Wee1 stabilizer | STAT1 activator
COC(=O)c1sc2nc3c(cc2c1N)COC(C)(C)C3 | -10.6 | 10.6 | 4.18* | -0.4 | -0.5 | 142.1*
CC1Cc2ccccc2N1CC(=O)c1c(N)n(Cc2ccccc2)c(=O)n(C)c1=O (centres undefined) | 5.9 | -5.9 | 0.57 | -0.1 | -0.8 | 97.2
CCCC(=O)OCCNc1cc(Sc2nccn2C)c2nonc2c1[N+](=O)[O-] | -74.8 | 74.8* | 0.12 | -0.3 | -1.0 | 101.5
CC(C)Cc1nnc(NS(=O)(=O)Cc2ccccc2)s1 | 5.6 | -5.6 | 0.91 | -0.1 | 1.0 | 101.8
N#C/C(=C\c1ccc(Cl)c([N+](=O)[O-])c1)c1ccccn1 | 42.5 | -42.5 | 1.22 | -0.2 | -1.8 | 97.1
COc1ccc(/C=C2\CCc3ccccc3C2=O)cc1OC | 62.0 | -62.0 | 3.61* | -0.2 | -0.6 | 93.7
O=S(=O)(Nc1ccncc1Cl)c1cccc(Cl)c1Cl | . | . | . | . | -1.2 | .
CCOC(=O)c1sc(NC(=O)CSc2nnnn2-c2ccc(C)c(C)c2)nc1C | -5.7 | 5.7 | 0.96 | -0.1 | 4.3 | 98.9
CCCCC(=O)Nc1nc2ccc(C(=O)OC)cc2s1 | 78.9 | -78.9 | 2.54 | 0.2 | 2.7 | 129.0*
COc1ccc(/C=C/C(=O)Nc2cc(=O)n(C)c(=O)n2C)cc1 | 14.2 | -14.2 | 1.08 | -0.3 | 9.7* | 98.1
COc1cccc(/C=N/Nc2nc(Nc3ccccc3)nc(-n3nc(C)cc3C)n2)c1O | -79.1 | 79.1* | 0.96 | -0.1 | 1.7 | 102.4
O=C(NCCCn1ccnc1)c1cc(-c2cccs2)on1 | 18.9 | -18.9 | 10.5* | 1.5 | -0.7 | 146.6*
CC(Oc1ccc(Cl)cc1Cl)C(=O)NCCC1=CCCCC1 (centres undefined) | 16.0 | -16.0 | 0.83 | -0.3 | 1.6 | 104.3
COC(=O)COc1ccc(S(=O)(=O)NCC2CCCO2)cc1Cl (centres undefined) | -25.4 | 25.4 | 1.03 | 0.6 | 2.5 | 103.2
Brc1ccc(-c2cn3nc4c(nc3n2)CCCC4)cc1 | 185.5* | -185.5 | 2.87 | 0.0 | 5.2 | 72.5
O=C(Nc1nnc(Cc2ccc(Cl)cc2)s1)C1CCCO1 (centres undefined) | 30.2 | -30.3 | 1.25 | 0.7 | 4.0 | 103.8
CC(C(=O)Nc1ccccc1Oc1ccccc1)c1ccccc1 (centres undefined) | -2.4 | 2.4 | 1.29 | 0.0 | -1.1 | 96.7
Cn1cc([N+](=O)[O-])c(C(=O)Nc2nc(-c3ccc(Cl)cc3)cs2)n1 | -95.9 | 95.9* | 1.24 | 0.9 | -0.4 | 78.6
Cc1nc2cc(-c3ccc(Cl)cc3)nn2c(C)c1CCC(=O)NC(C)c1ccc2c(c1)OCCO2 (centres undefined) | -40.6 | 40.6 | 0.28 | -0.7 | -1.9 | 91.5
COc1ccccc1/C=C1\Cc2ccccc2C1=O | . | . | . | . | -1.6 | .
Cc1csc(NC(=O)c2ccc(S(C)(=O)=O)cc2)n1 | 40.1 | -40.1 | 2.44 | -0.1 | 7.7 | 129.8*
C=C1CC2C=C(NC(C)=O)CC(C1)C2 (centres undefined) | 11.3 | -11.3 | 0.97 | 0.0 | 9.6* | 104.1
CN(C)c1ccc(/C=C(\C#N)c2ccccc2)cc1 | . | . | . | . | 16* | .
Cc1cccc(N/N=C/c2ccccc2O)c1 | 60.7 | -60.7 | 1.08 | -0.4 | 3.5 | 90.2
O=C(O)c1cc(Sc2ccc(Br)cc2)nc2ccccc12 | -5.0 | 5.0 | 1.1 | -0.2 | 1.5 | 96.6
CCN=C1NN=C(c2c[nH]c3ccccc23)CS1 | 161.6* | -161.6 | . | 0.4 | 1.7 | 124.8
Cc1cc(CN(C)Cc2c(C(=O)N3CCCCCCC3)nc3ccc(Cl)cn23)n[nH]1 | -0.6 | 0.6 | 0.9 | 0.0 | 9.3* | 100.7
